In PubChem BioAssay (NCATS):
Records with an inconclusive call do not appear. Calls of active or inactive are those of the source. Unless noted, calls come from the whole dose curve; as a rule, active = well fitted curve in the direction sought with a large enough effect; inconclusive = small, poorly fitted or top-dose-only effect, or another doubt; inactive = no such curve, though single readings can be large; an effect the other way counts as inactive or inconclusive.

Tests used:
[1] = Confirmation and Secondary Assay for Modulators of Hemoglobin Beta Chain Splicing at IVS2 654 locus (AID 910);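 note: HeLa cells stably carrying EGFP split by mutant beta-globin IVS2-654 intron; per-well total GFP intensity by laser scanning cytometry after 2-day treatment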
Procedure, shortened: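 Readout: per-well total peak green fluorescence (488 nm ex, 500–520 nm em) from objects 5–250 µm, reflecting correct splicing of an EGFP-654 reporter. Compounds were applied for 2 days at 37 °C to overnight-plated HeLa EGFP-654 cells; controls were DMSO and 500 nM IVS2-654 PNA.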

[2] = Confirmation and Secondary Assay for Modulators of Hemoglobin Beta Chain Splicing at IVS2 705 locus (AID 930);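 note: HeLa cells stably expressing the EGFP-705 splicing reporter; series mostly up to about 46 µM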
Procedure, shortened: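 HeLa cells stably carrying EGFP interrupted by mutant beta-globin IVS2-705 intron (CMV-driven) were seeded at 500 cells/well, treated next day with compound for 2 days at 37C; corrected splicing restores EGFP, read as total peak GFP intensity per well.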

[3] = qHTS Assay for Identification of Small Molecule Agonists for Thrombopoietin (TPO) Signaling Pathway (AID 917)
Procedure, shortened: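 Stimulation at the TPO EC50 (26 pM final) was used to detect activators. Ba/F3 mouse cells bearing human TPO receptor and a luciferase reporter under the Glycoprotein IIb promoter were exposed to compounds for 24 hrs at 37 C.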

[4] = molecular target: Muscarinic acetylcholine receptor M1 (Rattus norvegicus) (UniProt P08482); test: qHTS Assay for Antagonists of Acetylcholine Muscarinic M1 Receptor: Kinetic Measurement of Intracellular Calcium Response (AID 943);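 note: Fluo-4 calcium signal as peak divided by basal fluorescence over 4 min; series mostly up to about 35 µM; nearly all actives have a fitted effect of over 75% in size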
Procedure, shortened: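 Quantitative HTS in CHO-M1 (rat receptor) cells: 10 min compound exposure ahead of 100 nM carbachol, Fluo-4 fluorescence followed 4 min, value expressed as peak-to-basal ratio.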

[5] = molecular target: Muscarinic acetylcholine receptor M1 (Rattus norvegicus) (UniProt P08482); test: qHTS Assay for Antagonists of Acetylcholine Muscarinic M1 Receptor: Measurement of IP-One Response (AID 944); note: nearly all actives have a fitted effect of over 75% in size
Procedure, shortened: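 Antagonism was measured as loss of carbachol-driven (EC80) IP1 accumulation in CHO cells carrying rat M1, using a homogeneous IP-One TR-FRET kit read at 620 and 665 nm.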

[6] = molecular target: Pyruvate kinase (Leishmania mexicana) (UniProt Q27686); test: qHTS Validation Assay for Inhibitors of Leishmania Mexicana Pyruvate Kinase (AID 945)
Procedure, shortened: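 LmPYK E451W 0.2 nM; 0.5 mM PEP, 0.1 mM ADP, 7 mM MgCl2, 50 mM KCl, imidazole pH 7.2, 0.01% Tween 20, 0.05% BSA; 1 h RT; PKLight luminescence; DMSO-normalized.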

[7] = molecular target: Pyruvate kinase PKM (Homo sapiens) (UniProt P14618); test: qHTS Assay for Activators of Human Muscle Pyruvate Kinase (AID 954; active = well fitted curve in the direction sought with a large enough effect, not every such curve was filed as active)
Procedure, shortened: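 ATP production by PKM2 detected via luciferase luminescence after 1 h room-temperature reaction (0.1 nM enzyme, PEP at Km 0.5 mM, ADP 0.1 mM, pH 7.2 imidazole buffer). Inhibition scaled to no-enzyme control; activation referenced to 0.3 nM enzyme wells.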

[8] = molecular target: Cytochrome P450 2C19 (Homo sapiens) (UniProt P33261); test: qHTS Assay for Inhibitors and Substrates of Cytochrome P450 2C19 (AID 899); note: nearly all actives have a fitted effect of over 60% in size
Procedure, shortened: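 Reactions contain 5nM enzyme, 10uM Luciferin-H EGE (KM) and 50mM KPO4; compound preincubates 10 min at 37C, NADPH regeneration starts turnover for 60 min. Luminescence after detection reagent gives activity.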

[9] = Cell Viability - LYMP2-001 (AID 921); note: nearly all actives have a fitted effect of over 70% in size; note: potency is the fitted concentration of half-maximal effect
Procedure, shortened: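 Human lymphoblastoid LYMP2-001 cells, 2500 per well, in complete medium, treated 24 h at 37 C. Viability from cellular ATP by CellTiter-Glo luminescence; AC50 from Hill-equation fits of qHTS concentration-response.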

[10] = MultiTox-Fluor Cytotoxicity Assay - LYMP1-001 - Dead Cells (AID 946)
Procedure, shortened: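 Cytotoxicity as increased dead-cell protease fluorescence (bis-AAF-R110, 485/520 nm), read 60 min after MultiTox-Fluor reagent. Human lymphoblastoid line exposed 16 h; Hill-fitted AC50, with DMSO as 0% and 15 uM tetraoctylammonium bromide as 100%.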

[11] = MultiTox-Fluor Cytotoxicity Assay - LYMP1-001 - Live Cells (AID 947)
[12] = Cell Viability - LYMP1-002 - Assay at 16 hr (AID 948); note: potency is the fitted concentration of half-maximal effect
Procedure, shortened: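 LYMP1-002 human lymphoblastoid cells, 2500/well, were treated with compounds for 16 hr at 37 C in complete medium. Viability was read as intracellular ATP by CellTiter-Glo luminescence, and AC50 was derived from a Hill fit to concentration-response data.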

[13] = MultiTox-Fluor Cytotoxicity Assay - LYMP1-002 - Live Cells (AID 955);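 note: cells exposed to compound for 16 hours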
Procedure, shortened: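 In this qHTS viability format, lymphoblastoid cells (LYMP1-002, human) received compound for 16 hr at 37 C. Fluorogenic GF-AFC cleavage by viable cells was detected at 405/510 nm after 1 h at room temperature.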

[14] = MultiTox-Fluor Cytotoxicity Assay - LYMP1-003 - Dead Cells (AID 961); note: nearly all actives have a fitted effect of over 70% in size
Procedure, shortened: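 Dead-cell protease release, detected as bis-AAF-R110 fluorescence at 485/520 nm, was measured in LYMP1-003 cells after 16 h compound treatment at 37 C. AC50 values came from Hill-modeled qHTS curves normalized to DMSO (0%) and 15 uM tetraoctylammonium bromide (100%).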

[15] = MultiTox-Fluor Cytotoxicity Assay - LYMP1-003 - Live Cells (AID 962);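 note: cells exposed to compound for 16 hours at 37 °C; cytotoxic hits lower the live-cell protease signal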
Procedure, shortened: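 Human lymphoblastoid line LYMP1-003 in complete culture medium, treated 16 hr with titrated compounds. Viable cells quantified via cell-permeant GF-AFC substrate fluorescence; AC50 derived by Hill fitting.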

[16] = Cell Viability - LYMP1-003 - Assay at 24 hr (AID 963); note: potency is the fitted concentration of half-maximal effect
Procedure, shortened: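 The lymphoblastoid line was treated with titrated compounds for 24 hours, and viable cell number estimated from luciferase-based ATP luminescence.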

[17] = MultiTox-Fluor Cytotoxicity Assay - LYMP1-002 - Dead Cells (AID 960); note: nearly all actives have a fitted effect of over 60% in size; note: potency is the fitted concentration of half-maximal effect
Procedure, shortened: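 Concentration-dependent increases in membrane-leaked protease activity are quantified in LYMP1-002 cells after 16 hr treatment; values are normalized against DMSO and tetraoctylammonium bromide (15 uM) controls and AC50 derived by Hill modeling.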

Measured: Potency

Sequence of Muscarinic acetylcholine receptor M1 (Rattus norvegicus) (P08482 whole entry, looked up): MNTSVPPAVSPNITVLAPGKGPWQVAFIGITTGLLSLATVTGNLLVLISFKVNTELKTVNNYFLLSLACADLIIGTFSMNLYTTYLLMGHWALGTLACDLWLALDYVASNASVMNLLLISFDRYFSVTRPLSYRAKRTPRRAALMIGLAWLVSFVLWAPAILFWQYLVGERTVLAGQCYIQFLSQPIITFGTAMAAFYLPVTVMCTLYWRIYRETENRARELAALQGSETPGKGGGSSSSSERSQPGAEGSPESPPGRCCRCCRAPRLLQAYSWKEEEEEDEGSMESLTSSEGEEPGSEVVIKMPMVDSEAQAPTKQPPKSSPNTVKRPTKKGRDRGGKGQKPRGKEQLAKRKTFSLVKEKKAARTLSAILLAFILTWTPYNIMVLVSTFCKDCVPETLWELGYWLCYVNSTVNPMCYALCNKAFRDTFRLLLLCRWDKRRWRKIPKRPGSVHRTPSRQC
Sequence of Cytochrome P450 2C19 (Homo sapiens) (P33261 whole entry, looked up): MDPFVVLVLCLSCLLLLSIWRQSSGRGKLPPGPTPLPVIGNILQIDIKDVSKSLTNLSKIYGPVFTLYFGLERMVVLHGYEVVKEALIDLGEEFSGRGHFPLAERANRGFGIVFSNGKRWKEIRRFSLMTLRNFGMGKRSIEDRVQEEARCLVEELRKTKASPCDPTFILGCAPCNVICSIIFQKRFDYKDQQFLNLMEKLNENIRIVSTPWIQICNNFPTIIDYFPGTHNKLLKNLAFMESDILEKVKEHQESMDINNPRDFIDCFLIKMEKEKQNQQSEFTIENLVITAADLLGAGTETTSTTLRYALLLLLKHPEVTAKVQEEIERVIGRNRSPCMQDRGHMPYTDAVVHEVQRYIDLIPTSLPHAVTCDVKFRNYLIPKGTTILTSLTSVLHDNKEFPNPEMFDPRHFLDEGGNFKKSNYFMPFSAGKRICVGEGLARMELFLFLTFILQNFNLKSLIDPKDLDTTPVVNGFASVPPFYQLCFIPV
Sequence of Pyruvate kinase (Leishmania mexicana) (Q27686 2-499 E452W): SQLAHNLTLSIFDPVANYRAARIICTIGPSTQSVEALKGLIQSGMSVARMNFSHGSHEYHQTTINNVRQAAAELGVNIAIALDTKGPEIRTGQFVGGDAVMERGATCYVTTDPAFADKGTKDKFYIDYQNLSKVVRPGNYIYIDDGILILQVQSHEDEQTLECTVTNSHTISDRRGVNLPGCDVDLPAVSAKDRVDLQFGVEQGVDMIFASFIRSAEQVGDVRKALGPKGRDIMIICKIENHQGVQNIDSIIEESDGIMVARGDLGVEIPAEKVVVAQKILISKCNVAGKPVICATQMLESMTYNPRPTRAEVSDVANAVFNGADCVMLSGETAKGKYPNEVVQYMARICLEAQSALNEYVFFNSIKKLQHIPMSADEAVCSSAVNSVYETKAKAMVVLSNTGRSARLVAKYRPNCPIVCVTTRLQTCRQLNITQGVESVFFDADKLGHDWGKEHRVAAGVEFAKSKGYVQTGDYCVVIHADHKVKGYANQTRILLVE
Sequence of Pyruvate kinase PKM (Homo sapiens) (P14618 whole entry, looked up): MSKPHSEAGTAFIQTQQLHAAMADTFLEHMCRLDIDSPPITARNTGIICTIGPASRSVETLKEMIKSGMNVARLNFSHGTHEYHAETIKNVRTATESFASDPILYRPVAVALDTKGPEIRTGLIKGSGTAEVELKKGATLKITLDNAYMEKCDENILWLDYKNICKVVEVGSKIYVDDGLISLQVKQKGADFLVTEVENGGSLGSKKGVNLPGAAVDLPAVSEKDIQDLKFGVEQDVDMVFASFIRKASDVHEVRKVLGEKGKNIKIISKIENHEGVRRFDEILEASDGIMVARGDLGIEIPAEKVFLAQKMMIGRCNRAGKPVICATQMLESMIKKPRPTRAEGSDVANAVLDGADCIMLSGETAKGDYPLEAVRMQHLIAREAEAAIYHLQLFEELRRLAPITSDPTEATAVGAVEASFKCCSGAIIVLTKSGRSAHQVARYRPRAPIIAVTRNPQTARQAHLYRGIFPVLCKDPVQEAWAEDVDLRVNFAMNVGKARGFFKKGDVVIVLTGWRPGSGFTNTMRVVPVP

CCCCOc1ccc(C(=O)CCN2CCCCC2)cc1
inactive: [1] | [2]

CCC(=O)c1c(O)cc(O)cc1O
inactive: [1] | [2]

C1CCc2nnnn2CC1
inactive: [1] | [3] | [2] | [4] | [5] | [6] | [7]

COc1cc(-c2ccc(=O)[nH]n2)ccc1OC(F)F
inactive: [8] | [3] | [4] | [6]

COC1=CC(=O)C[C@@H](C)[C@]12Oc1c(Cl)c(OC)cc(OC)c1C2=O
not listed: [3] | [4] | [5] | [6] | [7] | [8] | [17]
inactive: all other assays above

CCOC(=O)n1ccn(C)c1=S
inactive: [1] | [2]

Nc1ccc(C(=O)O)cc1
not listed: [3] | [4] | [5] | [6] | [7] | [8] | [11]
inactive: all other assays above

CCCn1c(=O)[nH]c(=O)c2[nH]cnc21
inactive: [8] | [3] | [6] | [7]

Oc1c(I)cc(Cl)c2cccnc12
active: [9] 39.8 µM | [17] 31.6 µM
inactive: [1] | [2] | [10]

CCN(CC)C(=O)N1CCN(C)CC1
inactive: [1] | [2]

C=CCc1ccc(O)c(OC)c1
not listed: [3] | [4] | [5] | [6] | [7] | [8]
inactive: all other assays above

O=c1ccc2ccccc2o1
not listed: [3] | [4] | [5] | [6] | [7] | [8]
inactive: all other assays above

CC(C)(C)CC(C)(C)c1ccc(OCCOCC[N+](C)(C)Cc2ccccc2)cc1
inactive: [1] | [2]
active: [9] 20 µM | [12] 50.1 µM | [16] 50.1 µM

CC(C)NC[C@@H](O)COc1cccc2ccccc12
inactive: [1] | [3] | [2] | [5] | [7]

CCCCCCc1ccc(O)cc1O
not listed: [3] | [4] | [5] | [6] | [7] | [8] | [17]
inactive: all other assays above

COc1c(C)c2c(c(O)c1C/C=C(\C)CCC(=O)O)C(=O)OC2
inactive: [8] | [1] | [2]
